Screens: PubChem BioAssay, several laboratories
In the library only some 6.2% were active in any assay of this set; here they are far more common.
GRIN3A LBD mod: binders of NR3A ligand-binding domain, primary screen, biophysical, differential scanning fluorimetry, uHTS; Glutamate receptor ionotropic, NMDA 3A (GRIN3A) ligand-binding domain; NR3A LBD differential scanning fluorimetry, Tm shift; 0% = protein alone, 100% = glycine-bound protein; Tm shift relative to glycine control, % at 25 µM; 2.5% of 340,000 active; AID 1259313, 2017;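 active = melting temperature shift of at least 10% of the positive control shift, at one fixed dose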
Cardio protect: cardioprotection against H2O2-induced cell death, primary screen, uHTS, H9c2 cells, ATPLite luminescence | H9c2 cardiomyocytes, H2O2 injury protection, 2 h | AID 588492, 2011 | protection from H2O2 cell death, % at 20 µM | 0.63% of 360,000 active;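 active = compounds giving at least 50% protection of heart cells from peroxide-induced death in the single-dose screen, raw or plate-pattern-corrected value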;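 note: 0% = DMSO wells with peroxide and 100% = DMSO wells without peroxide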
AI-2 QS mod: Vibrio harveyi AI-2 quorum sensing modulators, primary screen, JMH597 strain, luminescence/OD600 ratio. 0.4% of 300,000 active. activity change, % at 7.5 µM. AID 2094, 2009. Vibrio harveyi JMH597 AI-2 luminescence/OD600 ratio, 9 h; hits give low values; strain lacks LuxN and CqsS sensors; 0 = neutral-control median; in the data active = activity change below about -75%, passing the limit was not always enough;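 note: luminescence divided by OD600 gain over 9 h not by final OD600 alone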
SUMO Mot1 rescue: yeast Mot1-301 growth rescue at high temperature, primary screen, SUMOylation pathway inhibitor project, S. cerevisiae, ATP luminescence, 38.5C; S. cerevisiae Mot1-301 growth rescue; percent above DMSO median, 100 means doubled; growth rescue, % at 18.8 µM; 1% of 320,000 active;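 active = every valid replicate shows activation above 250% relative to neutral control wells; inactive = the rest, any valid replicate at or below 250%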;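 note: OY570 slx delta 5 strain wells were the positive control but not used for scaling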
NTR1 ag: agonists of human NTR1, primary screen, imaging, U2OS cells, beta-arrestin-GFP, high content. activation, % at 20 µM. 0.17% of 330,000 active. Neurotensin receptor type 1 (Homo sapiens), P30989. NTR1-U2OS beta-arrestin-GFP spot imaging, agonist mode. AID 493036, 2011;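 active = activation at or above 40% of the spot to cytoplasm intensity ratio, with at least 20 cells analyzed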;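 note: 0% = DMSO without peptide and 100% = 100 nM NTR1 peptide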
AHR act: AHR activators, primary screen, cell-based, luminescence, luciferase reporter, human; AID 2796, 2010; 2.5% of 320,000 active; AHR-responsive luciferase reporter cells; Aryl hydrocarbon receptor (Homo sapiens), P35869; activation, % at 5 µM; in the data active = activation above about 47%;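 note: 0% = vehicle wells and 100% = reference agonist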
Target sequence (P35869 whole entry, looked up): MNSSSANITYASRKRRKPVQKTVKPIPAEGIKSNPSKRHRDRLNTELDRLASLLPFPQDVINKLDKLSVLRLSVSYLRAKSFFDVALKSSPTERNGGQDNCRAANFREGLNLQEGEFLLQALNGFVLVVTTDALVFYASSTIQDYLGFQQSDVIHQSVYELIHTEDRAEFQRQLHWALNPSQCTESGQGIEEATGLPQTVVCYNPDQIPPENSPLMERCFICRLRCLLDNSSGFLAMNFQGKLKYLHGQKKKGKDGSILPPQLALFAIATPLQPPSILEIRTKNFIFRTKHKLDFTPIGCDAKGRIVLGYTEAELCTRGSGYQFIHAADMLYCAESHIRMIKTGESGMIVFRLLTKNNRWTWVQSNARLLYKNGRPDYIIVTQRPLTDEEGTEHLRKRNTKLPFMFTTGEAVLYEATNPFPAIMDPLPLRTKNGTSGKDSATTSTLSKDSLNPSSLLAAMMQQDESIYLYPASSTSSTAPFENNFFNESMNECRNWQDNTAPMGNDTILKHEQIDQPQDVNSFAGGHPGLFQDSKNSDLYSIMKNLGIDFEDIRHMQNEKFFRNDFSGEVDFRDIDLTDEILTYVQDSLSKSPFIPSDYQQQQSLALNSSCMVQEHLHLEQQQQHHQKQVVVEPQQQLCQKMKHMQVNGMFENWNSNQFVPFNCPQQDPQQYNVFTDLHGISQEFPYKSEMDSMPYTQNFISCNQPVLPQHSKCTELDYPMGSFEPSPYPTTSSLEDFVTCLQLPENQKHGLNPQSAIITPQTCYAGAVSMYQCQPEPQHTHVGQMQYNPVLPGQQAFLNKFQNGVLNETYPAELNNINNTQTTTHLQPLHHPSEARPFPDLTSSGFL
Starred values were filed as active, the others as inactive; . = no result given.

SMILES | GRIN3A LBD mod | Cardio protect | AI-2 QS mod | SUMO Mot1 rescue | NTR1 ag | AHR act
Cc1ccc(S(=O)(=O)n2c3ccc(Cl)cc3c3nc(C)sc32)cc1 | 26.6* | -6.0 | 0.2 | . | . | .
O=c1cc(-c2ccc(O)cc2)oc2c1ccc1ccccc12 | 0.2 | -9.3 | . | -0.3 | 13.6 | -1.7
COc1ccc(-c2nc3ccc(Br)cn3c2CC(C)(C)C)cc1OC | . | -5.3 | . | . | . | .
CC1CCc2c(sc(NC(=O)c3ccc(N4C(=O)CCC4=O)cc3)c2C(N)=O)C1 (stereo unspecified) | -8.4 | -1.1 | . | -1.2 | 3.8 | -3.9
COC(=O)CC1C(=O)NCCN1C(=O)c1oc2c(C)c(C)ccc2c1C (stereo unspecified) | . | -4.0 | . | . | . | .
CC(C)Oc1ccc(F)cc1-c1cc(C(=O)NCc2ccc(F)cc2)[nH]n1 | . | 4.7 | . | . | . | .
O=C(Nc1ccc(S(=O)(=O)N2CCOCC2)cc1)c1ccc(F)cc1 | 37.9* | 1.0 | 15.1 | 5.0 | 0.8 | 1.4
COc1ccc(-c2nc(-c3ccc(NC(=O)c4ccncc4)cc3)no2)cc1OC | 11.8* | 36.7 | 23.4 | 6.6 | 9.1 | 36.5
CCN(CC)S(=O)(=O)c1ccc(N2CCCC2)c(NC(=O)c2nn(C)c(=O)c3ccccc23)c1 | -0.9 | 10.7 | . | 18.1 | 1.7 | -0.4
O=C(Nc1ccc(N2CCCCC2)cc1)c1ccc2ccccc2n1 | -0.6 | -21.2 | 19.2 | 80.2 | 12.1 | 63.1*
Cc1cc(NC(=O)c2cccc(Br)c2)n[nH]1 | 0.5 | -4.3 | 4.4 | -3.4 | -4.4 | 72.7*
CN(Cc1c(C(=O)N/N=C/c2ccc(O)cc2)nnn1-c1nonc1N)c1ccccc1 | 24.1* | -7.2 | -1.8 | 8.5 | 1.3 | 2.1
C[C@@H](NC(=O)c1[nH]cnc1C(=O)Nc1ccccc1F)c1ccccc1 | . | 7.2 | . | . | . | .
C[C@H](CO)N1C[C@H](C)[C@@H](CN(C)Cc2ccc(-c3ccccc3)cc2)Oc2c(NC(=O)Nc3ccc4c(c3)OCO4)cccc2C1=O | -4.6 | 16.1 | . | 2.8 | 4.1 | 5.2
O=C(Nc1ccc2c(c1)CCC2)c1ccccc1 | 14.4* | -8.6 | 12.6 | -10.7 | 1.5 | 6.5
COc1ccc2c(c1)C=Cc1ccccc1O2 | . | . | 30.6 | 21.0 | 1.5 | 3.0
Cc1cccc(C)c1NC1=NC2(CCCCC2)N=C(N)N1 | 2.2 | -3.1 | 18.0 | 14.9 | -0.2 | 4.8
Cc1[nH]ccc2c1[nH]c1cc(=O)ccc12 | -28.2 | -1.9 | 13.4 | 165.4 | 0.0 | 70.8*
COc1ccc(S(=O)(=O)N2CCCC2CNC(=O)C(=O)NC2CCCCCC2)cc1 (stereo unspecified) | 16.8* | -3.5 | 16.5 | 13.7 | 1.0 | 2.0
Nc1nonc1-n1nnc(C(=O)N/N=C/c2ccc(OCc3ccccc3)cc2)c1COc1ccc(F)cc1 | 19.1* | 14.8 | 7.3 | 18.7 | 5.8 | 3.0
CCN(C(=O)CSc1nc(N)cc(=O)[nH]1)c1c(N)n(Cc2ccccc2)c(=O)[nH]c1=O | 1.6 | 1.1 | 28.3 | -4.7 | -1.9 | 3.6
COc1ccc(OC)c(S(=O)(=O)Oc2ccc(N)c3ccccc23)c1 | -1.6 | -3.9 | 6.8 | -27.7 | -1.1 | 61.1*
CN(C)c1ccc(N=Nc2cccc(F)c2)cc1 | 0.8 | -9.1 | -13.6 | 9.1 | 0.8 | 6.6
O=C(Nc1cccc(-c2cn3ccccc3n2)c1)c1cnccn1 | 1.0 | 9.2 | -6.2 | 276.4 | 0.7 | 46.0
O=C(NCCCn1ccnc1)c1cc([N+](=O)[O-])cc([N+](=O)[O-])c1 | 6.0 | 5.7 | 21.8 | 25.6 | 3.7 | 48.4*
SMILES | GRIN3A LBD mod | Cardio protect | AI-2 QS mod | SUMO Mot1 rescue | NTR1 ag | AHR act
O=C(/C=C/c1ccco1)Nc1cccnc1 | 1.7 | -2.3 | 19.9 | 43.6 | 0.7 | 71.0*
COc1ccc(OC)c(C2CC(=O)c3c([nH]c(C(=O)OCC4CCCO4)c3C)C2)c1 (stereo unspecified) | -0.2 | 71.0* | -1.2 | 67.3 | -0.5 | 9.5
C[C@H]1CN([C@@H](C)CO)C(=O)c2cc(Br)cnc2O[C@H]1CN(C)C(=O)C1CC1 | . | -0.8 | . | . | . | .
CC(C)c1ccc(NC(=O)c2cc(S(=O)(=O)N3CCCC3)c[nH]2)cc1 | -11.2 | -20.8 | 7.9 | -6.7 | 2.0 | 48.5*
O=C(Nc1ccc2ccccc2c1)c1ccc(NS(=O)(=O)c2ccc(Br)s2)cc1 | 20.9* | -12.2 | 4.7 | 0.4 | 4.6 | 9.7
COc1ccc(Cl)cc1NC(=O)Nc1ccc(C(=O)N2CCOCC2)cc1 | -3.6 | 2.9 | 26.0 | -7.5 | -0.4 | -1.1
CCNC(=S)N(Cc1cc2cccc(C)c2[nH]c1=O)C1CCCC1 | 5.6 | 6.4 | 28.5 | -14.4 | 1.7 | 4.5
Cc1nn2c(-c3ccccc3)nnc2c2ccccc12 | -0.3 | 3.3 | . | -11.5 | -0.9 | 36.6
COc1ccc2nc(C(F)(F)C(F)(F)F)c(C#N)c(N)c2c1 | 21.9* | -23.3 | 18.1 | 303.1 | 10.5 | 14.8
O=C(/C(=C(\[O-])c1ccccc1)[n+]1ccc2ccccc2c1)c1ccccc1 | -1.6 | 1.3 | 7.6 | 4.8 | . | 37.1
CC(C)CC1(C)NC(=O)NC1=O (stereo unspecified) | 10.8* | -10.2 | 8.5 | -3.4 | 1.0 | 0.5
COc1ccccc1N(C(=O)CNC(=O)c1ccco1)C(C(=O)NC1CCCC1)c1ccncc1 (stereo unspecified) | 0.7 | 6.0 | 48.3 | 203.6 | -0.1 | 6.7
CCOC(=O)c1nnc(-c2ccc(C)cc2)nc1N1CCSCC1 | -2.2 | -1.7 | 9.6 | 0.4 | 2.3 | 56.6*
CC(C)CNC(=O)C(=O)NCc1ccccn1 | -0.6 | 10.7 | 8.5 | 315.4* | 1.0 | 6.2
O=C(CSc1ccsc1[N+](=O)[O-])NCCc1ccccc1 | 0.5 | -1.5 | 18.5 | -5.6 | -1.6 | 48.3*
COCC(=O)N1CCC(Oc2ccc(C(=O)N(C)CCCC3CCCC3)cc2)CC1 | -1.6 | -6.6 | 24.1 | -10.5 | 0.4 | -1.5
